# The source made the active and inactive calls.
# Experiments:
# [1] = tested on: Plasmodium falciparum Sir2 (PF13_0152, Sir2A); assay: pfSir2 binders on small-molecule microarrays, primary screen, biochemical, small-molecule microarray, 635 nm fluorescence (AID 1098); conditions: small-molecule microarray binding, fluorescence 635 nm; higher = more signal;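 also: score merges spot fluorescence intensity with its signal-to-noise ratio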
# [2] = small-molecule microarray binders of probe aDKK1, primary screen, biochemical, biotinylated probe, 635/667 nm fluorescence (AID 1099); conditions: higher = more signal;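 also: score merges 667nm spot fluorescence with signal to noise across triplicate slides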
# [3] = small-molecule microarray binders of probe aCHRDL2, primary screen, biochemical, biotinylated probe, 635/667 nm fluorescence (AID 1100); conditions: higher = more signal
# [4] = splicing luciferase reporter signal modulators, primary screen, spliceosome inhibition project, cell-based, HEK293, splice +/- reporter (AID 1101); conditions: luminescence, 24 h, higher = more signal, called active from +8 up or from −8 down;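 also: HEK293 cells carrying a splicing-competent luciferase reporter gene; test concentration not given here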
# [5] = biological target: Fibroblast growth factor 10 (Homo sapiens) (UniProt O15520); assay: FGF10 binders on small-molecule microarrays, primary screen, biochemical, small-molecule microarray, 635 nm fluorescence (AID 1102); conditions: FGF10 binding, fluorescence 635 nm, higher = more signal
# [6] = tested on: glycogen synthase kinase-3 (GSK3A per assay name; protocol says GSK3B); assay: GSK3 binders on small-molecule microarrays, primary screen, biochemical, small-molecule microarray, 635 nm fluorescence, GSK3A (AID 1103); conditions: small-molecule microarray binding, fluorescence 635 nm; higher = more signal; also: the record names both GSK3A and GSK3B
# [7] = biological target: Epidermal growth factor receptor (Homo sapiens) (UniProt P00533); assay: EGFR binders on small-molecule microarrays, primary screen, biochemical, small-molecule microarray, 635 nm fluorescence (AID 1104); conditions: EGFR binding, higher = more signal;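 also: score merges 667 nm emission intensity with spot signal to noise over triplicate slides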
# [8] = biological target: Follistatin-related protein 3 (Homo sapiens) (UniProt O95633); assay: FSTL3 binders on small-molecule microarrays, primary screen, biochemical, small-molecule microarray, 635 nm fluorescence (AID 1105); conditions: FSTL3 binding, higher = more signal;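 also: score merges emission near 667 nm and signal to noise per printed spot across three slides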
# [9] = biological target: Dickkopf-related protein 1 (Homo sapiens) (UniProt O94907); assay: DKK1 binders on small-molecule microarrays, primary screen, biochemical, small-molecule microarray, 635 nm fluorescence scan (AID 1106); conditions: DKK1 binding, higher = more signal;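 also: score merges emission near 667 nm with signal to noise over three replicate slides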
# [10] = tested on: Inhibin beta A chain (activin A); assay: INHBA (activin A) binders on microarrays, primary screen, biochemical, small-molecule microarray, 635 nm fluorescence scan (AID 1107); conditions: small-molecule microarray binding, higher = more signal;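 also: mouse activin A protein probed at 4.33 µg/mL on printed slides; score merges bound-protein fluorescence near 667 nm with spot signal-to-noise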
# [11] = tested on: Human papillomavirus type 1a protein E7 (residues 44-93); assay: HPV1a E7 fragment binders on microarrays, primary screen, biochemical, small-molecule microarray, residues 44-93, 635 nm fluorescence (AID 1108); conditions: small-molecule microarray binding, fluorescence 635 nm; higher = more signal;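 also: E7 fragment applied at 1 µg/mL in TBST for 1 h at 4 C; score combines spot fluorescence with its signal to noise ratio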
# [12] = modulators of HCV replicon luciferase signal, primary screen, HCV replication inhibitor project, Huh7 cells, luciferase reporter (AID 1109); conditions: 48 h, higher = more signal;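 also: huh7 hepatoma cells harbouring a luciferase neomycin HCV replicon reporter; luciferase luminescence as measure of HCV replicon replication; test concentration not given here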
# [13] = biological target: Left-right determination factor 2 (Homo sapiens) (UniProt O00292); assay: LEFTY2 binders on small-molecule microarrays, primary screen, biochemical, small-molecule microarray, 635 nm fluorescence scan (AID 1110); conditions: LEFTY2 binding, higher = more signal
# [14] = biological target: Calmodulin-1 (Homo sapiens) (UniProt P0DP23); assay: CALM1 binders on microarrays, EGTA buffer, profiling panel, biochemical, small-molecule microarray, Cy5-labelled CALM1 (AID 1111); conditions: Cy5-CALM1 binding fluorescence, higher = more signal;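 also: labelled calmodulin applied in Tris saline Tween buffer holding calcium plus EGTA and DTT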
# [15] = biological target: Calmodulin-1 (Homo sapiens) (UniProt P0DP23); assay: calcium-bound CALM1 binders on microarrays, profiling panel, artefact control for SMM control-protein annotation, biochemical, small-molecule microarray, Cy5-labelled CALM1, plus calcium (AID 1112); conditions: Cy5-CALM1 binding fluorescence, higher = more signal;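 also: score merges spot fluorescence with signal to noise from triplicate slides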
# [16] = small-molecule microarray binders of probe aWnt5a, primary screen, biochemical, biotinylated probe, 635/667 nm fluorescence (AID 1113); conditions: higher = more signal;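 also: score merges 667 nm fluorescence intensity with signal-to-noise per printed feature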
# [17] = small-molecule microarray binders of probe aShh, primary screen, biochemical, biotinylated probe, 635/667 nm fluorescence (AID 1114); conditions: higher = more signal;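 also: probe is biotin-labelled aShh protein from a stem cell growth factor screen; measures binding of labelled protein to compounds printed on the slide; score merges feature fluorescence at 667 nm with signal-to-noise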
# [18] = small-molecule microarray binders of probe aNog, primary screen, biochemical, biotinylated probe, 635/667 nm fluorescence (AID 1115); conditions: higher = more signal;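 also: probe is biotinylated aNog protein used at 0.15 µg/mL for 1 h at 4 C; z-score combines 667 nm fluorescence of each spot with its signal to noise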
# [19] = biological target: Torsin-1A-interacting protein 1 (Homo sapiens) (UniProt Q5JTV8); assay: LAP1 binders from COS7 cell lysate, primary screen, small-molecule microarray, 635/667 nm fluorescence (AID 1116); conditions: COS7-hLAP1 lysate binding, 635 nm fluorescence, higher = more signal
# [20] = biological target: Alpha-bungarotoxin (Bungarus multicinctus) (UniProt P60615); assay: alpha-bungarotoxin binders on microarray, profiling panel, artefact control for SMM control protein annotation, biochemical, small-molecule microarray, Alexa647 label, 635/667 nm fluorescence (AID 1117); conditions: alpha-BTX-A647 binding fluorescence, higher = more signal
# Chain of Alpha-bungarotoxin (Bungarus multicinctus) (P60615 whole entry, looked up): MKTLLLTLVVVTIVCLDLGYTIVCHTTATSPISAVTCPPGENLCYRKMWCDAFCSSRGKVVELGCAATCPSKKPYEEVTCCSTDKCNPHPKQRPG
# Chain of Dickkopf-related protein 1 (Homo sapiens) (O94907 whole entry, looked up): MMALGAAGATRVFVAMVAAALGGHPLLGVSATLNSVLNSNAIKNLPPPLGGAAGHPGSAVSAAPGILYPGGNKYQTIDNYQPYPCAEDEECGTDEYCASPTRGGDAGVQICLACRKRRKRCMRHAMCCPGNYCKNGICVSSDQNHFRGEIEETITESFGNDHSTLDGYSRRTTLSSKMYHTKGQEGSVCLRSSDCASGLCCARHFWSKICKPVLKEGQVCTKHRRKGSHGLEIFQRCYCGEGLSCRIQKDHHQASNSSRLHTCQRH
# Chain of Torsin-1A-interacting protein 1 (Homo sapiens) (Q5JTV8 whole entry, looked up): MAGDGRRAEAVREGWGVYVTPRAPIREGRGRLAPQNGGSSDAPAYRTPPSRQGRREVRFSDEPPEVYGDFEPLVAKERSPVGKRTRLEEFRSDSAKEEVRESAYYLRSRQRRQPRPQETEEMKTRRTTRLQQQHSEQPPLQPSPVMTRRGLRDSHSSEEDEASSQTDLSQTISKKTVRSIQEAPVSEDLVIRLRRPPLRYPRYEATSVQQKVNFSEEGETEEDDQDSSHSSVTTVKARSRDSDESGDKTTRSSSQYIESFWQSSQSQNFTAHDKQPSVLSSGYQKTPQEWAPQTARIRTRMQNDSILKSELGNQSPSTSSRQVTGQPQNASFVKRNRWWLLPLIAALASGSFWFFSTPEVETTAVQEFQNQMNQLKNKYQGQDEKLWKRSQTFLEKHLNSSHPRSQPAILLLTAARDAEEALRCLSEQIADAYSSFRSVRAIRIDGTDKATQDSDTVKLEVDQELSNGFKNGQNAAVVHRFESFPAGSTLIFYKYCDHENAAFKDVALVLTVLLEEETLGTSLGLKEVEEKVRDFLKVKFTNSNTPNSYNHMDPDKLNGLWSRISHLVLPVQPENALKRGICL
# Chain of Fibroblast growth factor 10 (Homo sapiens) (O15520 whole entry, looked up): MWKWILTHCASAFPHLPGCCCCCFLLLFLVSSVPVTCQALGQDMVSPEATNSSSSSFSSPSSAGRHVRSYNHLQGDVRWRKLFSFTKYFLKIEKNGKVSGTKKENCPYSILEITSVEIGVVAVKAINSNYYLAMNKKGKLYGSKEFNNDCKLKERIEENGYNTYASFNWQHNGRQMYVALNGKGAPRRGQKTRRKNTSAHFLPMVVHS
# Chain of Left-right determination factor 2 (Homo sapiens) (O00292 whole entry, looked up): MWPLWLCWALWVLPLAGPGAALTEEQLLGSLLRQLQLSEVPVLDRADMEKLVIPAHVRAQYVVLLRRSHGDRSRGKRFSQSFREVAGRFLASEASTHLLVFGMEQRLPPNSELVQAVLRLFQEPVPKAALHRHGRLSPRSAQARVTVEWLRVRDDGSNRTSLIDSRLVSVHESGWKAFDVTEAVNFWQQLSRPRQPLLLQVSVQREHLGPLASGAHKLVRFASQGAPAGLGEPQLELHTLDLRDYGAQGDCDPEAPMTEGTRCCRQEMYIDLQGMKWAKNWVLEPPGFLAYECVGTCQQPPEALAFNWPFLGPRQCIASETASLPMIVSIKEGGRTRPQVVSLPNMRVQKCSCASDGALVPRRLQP
# Chain of Epidermal growth factor receptor (Homo sapiens) (P00533 whole entry, looked up): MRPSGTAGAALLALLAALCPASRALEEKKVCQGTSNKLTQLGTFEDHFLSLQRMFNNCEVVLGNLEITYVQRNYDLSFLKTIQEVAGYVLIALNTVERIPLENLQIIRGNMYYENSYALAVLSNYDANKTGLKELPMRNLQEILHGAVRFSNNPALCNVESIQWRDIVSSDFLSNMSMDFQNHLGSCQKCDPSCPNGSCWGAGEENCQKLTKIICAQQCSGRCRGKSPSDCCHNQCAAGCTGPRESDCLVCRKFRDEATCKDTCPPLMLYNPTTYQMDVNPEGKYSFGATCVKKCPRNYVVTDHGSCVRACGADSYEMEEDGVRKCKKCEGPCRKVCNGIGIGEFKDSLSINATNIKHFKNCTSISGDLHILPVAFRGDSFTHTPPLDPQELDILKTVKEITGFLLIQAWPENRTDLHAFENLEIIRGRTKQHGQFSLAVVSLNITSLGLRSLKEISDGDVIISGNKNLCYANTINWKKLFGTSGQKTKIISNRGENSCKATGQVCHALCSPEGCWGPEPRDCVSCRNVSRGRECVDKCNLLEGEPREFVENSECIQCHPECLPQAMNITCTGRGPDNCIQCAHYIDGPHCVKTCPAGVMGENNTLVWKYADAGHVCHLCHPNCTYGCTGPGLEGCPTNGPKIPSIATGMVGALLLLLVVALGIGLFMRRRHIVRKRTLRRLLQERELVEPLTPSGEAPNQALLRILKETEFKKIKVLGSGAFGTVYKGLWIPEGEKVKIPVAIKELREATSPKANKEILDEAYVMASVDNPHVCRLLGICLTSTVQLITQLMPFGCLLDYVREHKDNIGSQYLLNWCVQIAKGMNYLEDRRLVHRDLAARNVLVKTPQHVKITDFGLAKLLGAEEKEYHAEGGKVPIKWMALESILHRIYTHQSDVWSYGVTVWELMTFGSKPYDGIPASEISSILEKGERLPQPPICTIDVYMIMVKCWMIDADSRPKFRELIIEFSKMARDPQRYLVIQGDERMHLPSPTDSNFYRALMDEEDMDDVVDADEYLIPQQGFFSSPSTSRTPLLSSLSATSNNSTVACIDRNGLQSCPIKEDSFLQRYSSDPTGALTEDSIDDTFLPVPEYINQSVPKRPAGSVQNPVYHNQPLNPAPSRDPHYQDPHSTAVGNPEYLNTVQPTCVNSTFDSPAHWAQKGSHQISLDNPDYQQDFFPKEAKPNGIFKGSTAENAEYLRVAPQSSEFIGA
# Chain of Follistatin-related protein 3 (Homo sapiens) (O95633 whole entry, looked up): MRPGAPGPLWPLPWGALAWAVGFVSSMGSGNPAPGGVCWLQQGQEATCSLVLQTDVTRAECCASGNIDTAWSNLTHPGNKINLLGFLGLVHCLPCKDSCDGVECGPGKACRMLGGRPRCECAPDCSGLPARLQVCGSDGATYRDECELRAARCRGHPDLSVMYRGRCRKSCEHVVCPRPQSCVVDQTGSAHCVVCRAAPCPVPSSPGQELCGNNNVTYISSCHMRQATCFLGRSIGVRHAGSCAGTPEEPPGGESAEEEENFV
SMILES,composite z-score [1],composite z-score [2],composite z-score [3],z-score [4],composite z-score [5],composite z-score [6],composite z-score [7],composite z-score [8],composite z-score [9],composite z-score [10],composite z-score [11],z-score [12],composite z-score [13],composite z-score [14],composite z-score [15],composite z-score [16],composite z-score [17],composite z-score [18],composite z-score [19],composite z-score [20]
O=C1[C@@H]2[C@@H](CC(COc3ccccc3)=C3[C@@H](CCc4ccccc4)OB(O)C[C@@H]32)C(=O)N1Cc1ccccc1,0.393,-0.185,-0.23,-0.74 (inactive),0.747,0.081,0.292,0.163,0.147,0.343,-0.458,-1.36,0.222,0.0454,0.171,-0.124,-0.0011,-0.465,-0.0169,-0.0025
COCC(=C=CC[C@H](O)c1cccc(OCCO)c1)C[C@H](O)COCc1ccccc1,1.66,0.39,-0.121,0.13 (inactive),1.17,0.677,-0.751,0.0438,-0.529,1.03,0.768,-0.754,-0.35,-0.238,-0.135,0.0037,0.191,-0.0863,1.58,-0.363
COCCOC(=O)N1C(=O)[C@@]2(c3cc(C#CCC(C(=O)OC)C(=O)OC)ccc31)[C@H](C(=O)NC[C@H](O)c1ccccc1)[C@H]1C(=O)O[C@H](c3ccccc3)[C@H](c3ccccc3)N1[C@@H]2c1ccc(OCCO)cc1,1.18,-0.0002,-0.132,0.28 (inactive),1.04,1.35,0.97,1.09,0.909,0.534,1.36,-1.92,0.793,1.39,-0.0628,-0.0792,0.0141,-0.367,0.314,0.973
O=c1cccc(-c2ccco2)o1,1.28,-0.148,-0.617,0.935 (inactive),0.955,0.829,0.693,1.02,1.16,1.24,0.582,-0.574,0.758,-0.221,-1.23,-0.0179,0.0952,-0.0563,0.18,0.738
COc1ccc([Si](C)(C)[C@H]2[C@H](CCO)O[C@@]3(C(=O)N(Cc4ccccc4)c4ccc(N5C(=O)c6ccccc6Oc6ccccc65)cc43)[C@@H]2C)cc1,0.365,-0.167,-0.123,-0.916 (inactive),0.0351,-0.512,-0.124,-0.734,0.0449,0.201,0.647,-4.49,-0.358,0.425,0.773,0.0431,0.213,0.195,0.323,0.178
NC(=O)NCC#Cc1ccc2c(c1)[C@]1(C(=O)N2)[C@H](C(=O)N2CCN(c3ncccn3)CC2)[C@H]2C(=O)O[C@H](c3ccccc3)[C@H](c3ccccc3)N2[C@@H]1c1ccc(OCCO)cc1,0.695,0.23,0.433,-0.245 (inactive),0.766,-0.364,0.669,1.08,0.151,0.926,1.23,-1.6,0.0996,0.756,0.514,0.0775,-0.0553,0.833,0.572,1.42

# From PubChem BioAssay
